Experiment [1] deals with Cytochrome P450 2D6 (Homo sapiens) (UniProt P10635). In words: Cytochrome P450 Family 2 Subfamily D Member 6 (CYP2D6) small molecule antagonists: luciferase reporter qHTS assay (AID 1671196). For activity change, negative = inhibition: series mostly up to about 120 µM. Note: nearly all actives have a fitted effect of over 50% in size. Note: potency is the fitted concentration of half-maximal effect. The method in brief:
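Enzyme and proluciferin substrate were first combined with test chemical for 10 min at room temperature. Adding NADPH regeneration solution started a 1 h reaction, stopped with luciferin detection reagent and read by luminescence 20 min later.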
Background: Reporter assays use an easily measured gene product as a stand-in for the process of interest.

Experiment [2] concerns the target Cytochrome P450 2C19 (Homo sapiens) (UniProt P33261). In words: Cytochrome P450 Family 2 Subfamily C Member 19 (CYP2C19) small molecule antagonists: luciferase reporter qHTS assay (AID 1671197). For activity change, negative = inhibition: series mostly up to about 120 µM. Note: nearly all actives have a fitted effect of over 65% in size. Note: potency is the fitted concentration of half-maximal effect. The method in brief:
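Relative luminescence units recorded 20 min after the detection reagent stopped a 1 h, 37C CYP2C19 reaction on proluciferin substrate, which was started by NADPH regeneration following 10 min room-temperature compound preincubation; ketoconazole positive control.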

The target in experiment [3] is Cytochrome P450 1A2 (Homo sapiens) (UniProt P05177). In words: Cytochrome P450 Family 1 Subfamily A Member 2 (CYP1A2) small molecule antagonists: luciferase reporter qHTS assay (AID 1671199). For activity change, negative = inhibition: series mostly up to about 120 µM. Note: nearly all actives have a fitted effect of over 50% in size. Note: potency is the fitted concentration of half-maximal effect. The method in brief:
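Compounds were incubated with CYP1A2 and a luminogenic proluciferin substrate for 10 min at room temperature before the reaction was started with NADPH regeneration solution. After 1 h, detection reagent was added and light output, proportional to CYP activity, was recorded.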

For experiment [4], the target named is Voltage-gated inwardly rectifying potassium channel KCNH2 (Homo sapiens) (UniProt Q12809). The experiment can be described thus: Human Ether-a-go-go-Related Gene (hERG) channel small molecule antagonists: fluorescence cell-based qHTS assay (AID 1671200).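 Note: hERG-expressing U2OS cells given a thallium stimulus after FluxOR II dye loading; series mostly up to about 77 µM; nearly all actives have a fitted effect of over 50% in size.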 In outline: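 hERG-U2OS cells plated overnight at 37 C, loaded with FluxOR II dye 1 h at RT in dark; after 10 min, thallium stimulus added. Fluorescence (480/540 nm) read kinetically for 2 min at 1 s intervals.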
On the technique in general: hERG is a cardiac potassium channel; its block is linked to QT prolongation.

Experiment [5] addresses Cytochrome P450 3A4 (Homo sapiens) (UniProt P08684). In words: Cytochrome P450 Family 3 Subfamily A Member 4 (CYP3A4) small molecule antagonists: luciferase reporter qHTS assay (AID 1671201). For activity change, negative = inhibition: series mostly up to about 120 µM. Note: nearly all actives have a fitted effect of over 50% in size. Note: potency is the fitted concentration of half-maximal effect. In outline:
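P450-Glo CYP3A4 luminescent assay: compounds preincubated 10 min at room temperature with enzyme and proluciferin substrate, NADPH regeneration added, 1 h room-temperature reaction, stopped with luciferin detection reagent; luminescence read after 20 min. Ketoconazole positive control.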

For experiment [6], the target named is Cytochrome P450 2C9 (Homo sapiens) (UniProt P11712). In words: Cytochrome P450 Family 2 Subfamily C Member 9 (CYP2C9) small molecule antagonists: luciferase reporter qHTS assay (AID 1671198). The method in brief: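 CYP2C9 activity was measured with a P450-Glo proluciferin substrate. Enzyme–substrate mix was held with compound for 10 min at room temperature, then NADPH regeneration solution was added for 1 h at 37C. Luciferin product was read as luminescence.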

Results filed as inconclusive are left out. Calls of active or inactive are those of the source. Calls come from the whole dose curve; as a rule, active = well fitted curve in the direction sought with a large enough effect in the repeat runs; inconclusive = weak or mixed curves; inactive = no such curve, though single readings can be large; an effect the other way counts as inactive or inconclusive.
% is set by controls: 0 for no effect and ±100 for the full control effect.

Cytochrome P450 2D6 (Homo sapiens), sequence (P10635 whole entry, looked up): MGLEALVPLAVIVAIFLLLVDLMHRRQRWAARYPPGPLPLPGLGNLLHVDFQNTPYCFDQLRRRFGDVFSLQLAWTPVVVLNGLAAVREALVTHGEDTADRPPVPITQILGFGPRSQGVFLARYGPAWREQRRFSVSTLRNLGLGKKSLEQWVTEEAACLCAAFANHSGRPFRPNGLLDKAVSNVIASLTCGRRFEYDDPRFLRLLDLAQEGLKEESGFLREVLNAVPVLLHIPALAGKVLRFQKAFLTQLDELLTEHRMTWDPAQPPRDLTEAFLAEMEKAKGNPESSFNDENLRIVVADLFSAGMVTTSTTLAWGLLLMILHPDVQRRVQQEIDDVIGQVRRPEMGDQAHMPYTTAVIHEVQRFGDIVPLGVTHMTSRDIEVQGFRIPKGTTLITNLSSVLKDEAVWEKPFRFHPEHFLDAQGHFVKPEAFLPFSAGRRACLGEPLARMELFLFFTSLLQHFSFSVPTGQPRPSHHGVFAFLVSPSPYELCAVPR
Cytochrome P450 2C19 (Homo sapiens), sequence (P33261 whole entry, looked up): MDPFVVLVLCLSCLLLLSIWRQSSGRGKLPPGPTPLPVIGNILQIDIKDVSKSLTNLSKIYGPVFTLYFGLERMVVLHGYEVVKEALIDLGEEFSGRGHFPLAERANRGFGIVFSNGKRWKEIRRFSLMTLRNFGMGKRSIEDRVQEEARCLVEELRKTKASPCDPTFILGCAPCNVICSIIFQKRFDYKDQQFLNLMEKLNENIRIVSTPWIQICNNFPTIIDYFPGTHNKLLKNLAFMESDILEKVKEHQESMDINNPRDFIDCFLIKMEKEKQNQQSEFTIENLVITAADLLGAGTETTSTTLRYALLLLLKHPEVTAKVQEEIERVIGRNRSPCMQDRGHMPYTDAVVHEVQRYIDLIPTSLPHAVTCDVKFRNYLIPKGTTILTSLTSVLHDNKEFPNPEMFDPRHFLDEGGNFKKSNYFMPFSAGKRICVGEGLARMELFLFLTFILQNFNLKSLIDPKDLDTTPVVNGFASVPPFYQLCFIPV
Cytochrome P450 1A2 (Homo sapiens), sequence (P05177 whole entry, looked up): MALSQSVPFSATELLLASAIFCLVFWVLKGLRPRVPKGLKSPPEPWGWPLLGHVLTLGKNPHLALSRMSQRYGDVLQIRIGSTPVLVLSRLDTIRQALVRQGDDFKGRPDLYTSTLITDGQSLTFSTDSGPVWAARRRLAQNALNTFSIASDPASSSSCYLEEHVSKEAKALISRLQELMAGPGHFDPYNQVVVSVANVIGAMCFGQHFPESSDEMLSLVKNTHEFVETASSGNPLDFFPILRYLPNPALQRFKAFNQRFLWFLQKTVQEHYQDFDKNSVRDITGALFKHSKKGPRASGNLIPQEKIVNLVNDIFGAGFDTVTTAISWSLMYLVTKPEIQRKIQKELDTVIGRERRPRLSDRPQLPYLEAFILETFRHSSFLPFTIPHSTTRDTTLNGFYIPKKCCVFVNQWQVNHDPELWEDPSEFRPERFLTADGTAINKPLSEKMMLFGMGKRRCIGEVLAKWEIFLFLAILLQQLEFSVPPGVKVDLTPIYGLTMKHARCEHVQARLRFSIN
Voltage-gated inwardly rectifying potassium channel KCNH2 (Homo sapiens), sequence (Q12809 whole entry, looked up): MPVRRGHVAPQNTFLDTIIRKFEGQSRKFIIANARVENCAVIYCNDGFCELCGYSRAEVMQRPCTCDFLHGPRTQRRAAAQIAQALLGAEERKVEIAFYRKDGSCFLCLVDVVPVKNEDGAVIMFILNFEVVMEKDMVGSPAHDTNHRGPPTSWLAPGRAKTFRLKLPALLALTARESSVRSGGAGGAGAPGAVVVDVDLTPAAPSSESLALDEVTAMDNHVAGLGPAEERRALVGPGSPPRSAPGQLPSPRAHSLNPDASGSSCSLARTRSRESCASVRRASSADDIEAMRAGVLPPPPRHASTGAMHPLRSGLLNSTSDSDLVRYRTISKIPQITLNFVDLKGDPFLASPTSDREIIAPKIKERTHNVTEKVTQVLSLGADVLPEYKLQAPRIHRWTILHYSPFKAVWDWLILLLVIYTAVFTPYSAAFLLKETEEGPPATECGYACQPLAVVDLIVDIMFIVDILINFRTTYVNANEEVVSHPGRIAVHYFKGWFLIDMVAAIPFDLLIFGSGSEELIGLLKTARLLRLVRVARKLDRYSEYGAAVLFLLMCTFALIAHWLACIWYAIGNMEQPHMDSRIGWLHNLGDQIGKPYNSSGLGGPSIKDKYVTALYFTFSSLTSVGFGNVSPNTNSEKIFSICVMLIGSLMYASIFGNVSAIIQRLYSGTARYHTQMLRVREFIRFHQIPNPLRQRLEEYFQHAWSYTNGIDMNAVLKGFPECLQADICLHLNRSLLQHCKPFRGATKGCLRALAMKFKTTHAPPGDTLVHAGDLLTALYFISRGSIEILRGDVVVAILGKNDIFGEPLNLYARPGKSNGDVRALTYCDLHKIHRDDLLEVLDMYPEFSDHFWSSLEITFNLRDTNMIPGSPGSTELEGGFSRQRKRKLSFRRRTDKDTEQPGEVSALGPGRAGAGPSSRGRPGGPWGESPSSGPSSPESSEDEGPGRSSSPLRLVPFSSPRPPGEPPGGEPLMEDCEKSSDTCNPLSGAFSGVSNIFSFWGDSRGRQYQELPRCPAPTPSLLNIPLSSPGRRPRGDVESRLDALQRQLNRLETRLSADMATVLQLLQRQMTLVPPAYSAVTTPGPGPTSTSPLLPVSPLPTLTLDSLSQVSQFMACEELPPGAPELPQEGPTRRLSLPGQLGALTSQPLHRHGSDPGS
Cytochrome P450 3A4 (Homo sapiens), sequence (P08684 whole entry, looked up): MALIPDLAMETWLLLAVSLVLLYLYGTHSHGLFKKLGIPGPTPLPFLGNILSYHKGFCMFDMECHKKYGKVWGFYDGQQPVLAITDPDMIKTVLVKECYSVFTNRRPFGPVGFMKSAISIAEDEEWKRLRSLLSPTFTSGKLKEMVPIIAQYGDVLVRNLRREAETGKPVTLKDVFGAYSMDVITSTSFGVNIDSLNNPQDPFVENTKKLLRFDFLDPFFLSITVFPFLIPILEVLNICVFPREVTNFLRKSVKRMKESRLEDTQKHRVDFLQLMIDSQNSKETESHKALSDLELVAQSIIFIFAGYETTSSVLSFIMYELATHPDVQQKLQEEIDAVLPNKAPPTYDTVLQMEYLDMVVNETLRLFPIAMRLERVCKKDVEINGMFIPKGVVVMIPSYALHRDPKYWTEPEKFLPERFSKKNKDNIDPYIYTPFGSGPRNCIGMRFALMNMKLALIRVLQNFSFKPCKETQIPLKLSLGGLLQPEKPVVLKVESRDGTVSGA
Cytochrome P450 2C9 (Homo sapiens), sequence (P11712 whole entry, looked up): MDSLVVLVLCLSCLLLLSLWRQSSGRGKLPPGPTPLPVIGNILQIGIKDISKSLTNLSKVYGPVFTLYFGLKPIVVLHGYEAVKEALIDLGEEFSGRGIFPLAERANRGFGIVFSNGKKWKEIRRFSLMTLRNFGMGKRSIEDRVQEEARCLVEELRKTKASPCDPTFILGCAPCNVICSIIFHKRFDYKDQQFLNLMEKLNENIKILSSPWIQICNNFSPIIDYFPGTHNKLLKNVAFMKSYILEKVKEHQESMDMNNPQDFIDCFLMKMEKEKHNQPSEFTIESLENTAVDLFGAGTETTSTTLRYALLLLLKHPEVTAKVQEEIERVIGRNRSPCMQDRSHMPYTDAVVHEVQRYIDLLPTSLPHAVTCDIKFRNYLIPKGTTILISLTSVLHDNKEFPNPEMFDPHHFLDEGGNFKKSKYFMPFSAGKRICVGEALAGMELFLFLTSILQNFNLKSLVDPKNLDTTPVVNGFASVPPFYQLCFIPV

`CCN(Cc1cccc(S(=O)(=O)O)c1)c1ccc(C(=C2C=CC(=[N+](CC)Cc3cccc(S(=O)(=O)O)c3)C=C2)c2ccc(O)cc2S(=O)(=O)[O-])cc1`: the Potency is 19.3 µM (active) in experiment [1], 13.6 µM (active) in experiment [2], 17.2 µM (active) in experiment [3] and 19.3 µM (active) in experiment [5]. For the same compound, in experiment [4], the Potency result is “inactive”.
On to `CNc1c2c(nn1C)CCCC2`, for which the Potency result in experiment [1], in experiment [2], in experiment [3], in experiment [4] and in experiment [5] was “inactive” in each case.
With `CCN(CC)C(=O)/C(C#N)=C/c1cc(O)c(O)c([N+](=O)[O-])c1`, the Potency entry in experiment [1], in experiment [2], in experiment [3], in experiment [4] and in experiment [5] was “inactive” throughout.
With `CC[C@@H](CO)NCCN[C@@H](CC)CO`, the Potency entry in experiment [1], in experiment [2], in experiment [3] and in experiment [4] was “inactive” in each case.
For the compound `CCOC(=O)Oc1ccc(CCNC(=O)[C@H](CCSC)NC(C)=O)cc1OC(=O)OCC`, the Potency entry in experiment [1], in experiment [2], in experiment [3] and in experiment [4] was “inactive” in each case.
Turning to `CC1CCCC(=O)C1=O` (configuration not stated), the Potency result in experiment [1], in experiment [2], in experiment [3], in experiment [4] and in experiment [5] was “inactive” in each case.
On to `CC1=CC[C@@H]2C[C@H]1C2(C)C`, for which the activity change, negative = inhibition in experiment [1] was -8.83% [at 23.6 µM] (inactive); in experiment [2], -6.89% [at 23.6 µM] (inactive); in experiment [3], -16.3% [at 23.6 µM] (inactive); in experiment [4] it was -0.97% [at 15.8 µM] (inactive). The Potency in experiment [5] is 3.98 µM (active).
Take `CCOC(=O)c1ccc(NC(=O)CN2CCCCC2)cc1`: the Potency in experiment [1] is 17.4 µM (active); in experiment [3], 32.3 µM (active). Also, the Potency result in experiment [2], in experiment [4] and in experiment [5] was “inactive” throughout.
In the case of `CC1CCc2nccnc21` (configuration not stated), the Potency entry in experiment [1], in experiment [2], in experiment [6], in experiment [4] and in experiment [5] was “inactive” each time.
For the compound `COc1ccc(C2C(=O)c3ccccc3C2=O)cc1`, the Potency result in experiment [1], in experiment [3] and in experiment [4] was “inactive” throughout. For the same compound, in experiment [2], the Potency was 8.71 µM (active).

The values above are taken from PubChem BioAssay (Tox21).
